Measurements taken from PubChem BioAssay (NCATS).
Results filed as inconclusive are left out. The source made the active and inactive calls. Unless noted, the call rests on the fitted dose curve; in most records, active means well fitted curve in the direction sought with a large enough effect; inconclusive means small, poorly fitted or top-dose-only effect, or another doubt; inactive means no such curve, though single readings can be large; an effect the other way counts as inactive or inconclusive.

Legend:
[1] = target: Cytochrome P450 3A4 (Homo sapiens) (UniProt P08684); experiment: qHTS Assay for Inhibitors and Substrates of Cytochrome P450 3A4 (AID 884); further: nearly all actives have a fitted effect of over 50% in size; further: potency means the concentration at half of the fitted maximal effect; on activity change, negative = inhibition: on the % scale 0 is the no-effect control and ±100 the full control effect
Sequence of Cytochrome P450 3A4 (Homo sapiens) (P08684 whole entry, looked up): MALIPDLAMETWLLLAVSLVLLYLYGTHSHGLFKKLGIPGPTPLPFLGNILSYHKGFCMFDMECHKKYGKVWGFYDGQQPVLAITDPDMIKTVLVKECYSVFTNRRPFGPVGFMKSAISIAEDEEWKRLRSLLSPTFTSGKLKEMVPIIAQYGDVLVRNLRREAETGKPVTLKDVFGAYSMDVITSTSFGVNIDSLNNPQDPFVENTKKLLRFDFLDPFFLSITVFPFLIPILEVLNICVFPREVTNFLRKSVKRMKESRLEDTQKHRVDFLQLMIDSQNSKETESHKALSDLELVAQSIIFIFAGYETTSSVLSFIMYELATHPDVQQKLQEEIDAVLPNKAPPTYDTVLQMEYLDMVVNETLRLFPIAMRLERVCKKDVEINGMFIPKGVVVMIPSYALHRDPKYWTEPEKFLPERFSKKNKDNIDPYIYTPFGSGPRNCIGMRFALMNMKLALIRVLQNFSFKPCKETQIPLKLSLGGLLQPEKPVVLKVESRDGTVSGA
In short: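 Luminescent readout of luciferin produced by CYP3A4 (20 nM) dealkylation of Luciferin-PPXE, 25 uM (its KM). NADPH-driven reaction ran 60 min at RT after 10 min compound preincubation; data scaled to 57 uM ketoconazole as 100% inhibition.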

[2] = qHTS Assay for Lipid Storage Modulators (AID 1519; calls by dose curve; further: potency means the concentration at half of the fitted maximal effect; on activity change, negative = inhibition: on the % scale 0 is the no-effect control and ±100 the full control effect); conditions: Drosophila S3 cells, BODIPY lipid droplet/cell ratio, laser cytometry, cells loaded with oleic acid; for activity change, negative = inhibition: at 57.5 µM (top of the series)
In short: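 Cells seeded at 5,000 per well were treated with compounds over a concentration series and loaded with oleic acid (400 uM, as added). Lipid droplet fluorescence (488 nm excitation, 500-530 nm channel) was read by laser-scanning cytometry and normalized to 20 uM Triacsin C.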

[3] = target: DNA dC->dU-editing enzyme APOBEC-3G (Homo sapiens) (UniProt Q9HC16); experiment: qHTS for inhibitors of Vif-A3G interactions: Validation (AID 588379); further: 0% is about no effect
Sequence of DNA dC->dU-editing enzyme APOBEC-3G (Homo sapiens) (Q9HC16 whole entry, looked up): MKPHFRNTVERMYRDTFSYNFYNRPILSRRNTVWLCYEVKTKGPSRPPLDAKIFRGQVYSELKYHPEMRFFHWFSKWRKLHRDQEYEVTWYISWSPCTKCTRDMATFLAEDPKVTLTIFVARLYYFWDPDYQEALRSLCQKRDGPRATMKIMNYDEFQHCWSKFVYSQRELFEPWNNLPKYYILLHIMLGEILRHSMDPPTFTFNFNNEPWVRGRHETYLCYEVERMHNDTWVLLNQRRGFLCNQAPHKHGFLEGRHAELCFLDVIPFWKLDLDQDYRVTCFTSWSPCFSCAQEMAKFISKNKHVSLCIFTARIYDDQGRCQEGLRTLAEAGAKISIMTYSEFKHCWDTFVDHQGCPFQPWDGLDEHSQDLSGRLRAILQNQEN
In short: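 Yellow fluorescence (Ex 488, Em 500-530) of Vif-coexpressing HeLa A3G-eYFP cells, scanned by Acumen cytometer, reports blocked A3G degradation. Cells plated at 700/well overnight at 37 deg C before compound addition, then a further overnight compound incubation at 37 deg C.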

[4] = target: Cytochrome P450 3A4 (Homo sapiens) (UniProt P08684); experiment: qHTS Assay for Activators of Cytochrome P450 3A4 (AID 885); further: nearly all actives have a fitted effect of over 65% in size
In short: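 CYP3A4 activity: Luciferin-PPXE O-dealkylation, 25uM substrate, 200mM KPO4, RT throughout. Read-out is luciferase luminescence; higher values reflect activation.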

[5] = Confirmation and Secondary Assay for Modulators of Hemoglobin Beta Chain Splicing at IVS2 654 locus (AID 910);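 further: HeLa cells stably carrying EGFP split by mutant beta-globin IVS2-654 intron; % of control where 0% means no effect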
In short: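 Readout: per-well total peak green fluorescence (488 nm ex, 500–520 nm em) from objects 5–250 µm, reflecting correct splicing of an EGFP-654 reporter. Compounds were applied for 2 days at 37 °C to overnight-plated HeLa EGFP-654 cells; controls were DMSO and 500 nM IVS2-654 PNA.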

[6] = Confirmation and Secondary Assay for Modulators of Hemoglobin Beta Chain Splicing at IVS2 705 locus (AID 930);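 further: HeLa cells stably expressing the EGFP-705 splicing reporter; GFP fluorescence per well restored by corrected splicing of the IVS2-705 intron in EGFP; % of control where 0% means no effect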
In short: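 HeLa cells stably carrying EGFP interrupted by mutant beta-globin intron 2 (IVS2-705) treated 2 days at 37C with compound; 500 nM antisense PNA as control. Correct splicing read as total peak GFP intensity per well by laser-scanning cytometry.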

[7] = measured here: cell count channel max response
[8] = measured here: lipid channel max response

Compound | Potency [1] | activity change, negative = inhibition [2] | max response [2, 7] [%] | max response [2, 8] [%] | outcome [3] | Potency [4] | Potency [5] | Potency [6] | Potency [2]
N=c1ccn2c(n1)O[C@@H]1[C@H](O)[C@H](CO)O[C@@H]12 | inactive | -7.95% (inactive) | 4.02 | -4.27 | inactive | – | – | – | –
COC(=O)CC1C2(C)CC34OC5(C)O[C@@]6(C7/C(=C(/O)C(C)C)C(=O)OC(c8ccoc8)[C@]7(C)C(OC(C)=O)C(OC(C)=O)[C@]6(O5)[C@@]13C)C(OC(C)=O)[C@]4(O)C2OC(=O)C(C)C (stereo not given in full) | 12.6 µM (active) | 8.78% (inactive) | 16.6 | 29.3 | – | inactive | inactive | inactive | –
CCC(C)C(=O)OC1C2CC3=C4CC(=O)OC(c5ccoc5)[C@]4(C)CCC3[C@@](C)(C2=O)C(CC(=O)OC)C1(C)C (stereo not given in full) | 6.31 µM (active) | -2.94% (inactive) | -4.4 | -5.82 | – | inactive | inactive | inactive | –
CC(=O)OC1CC2C(C)(C)C(=O)CC[C@]2(C)C2CC[C@@]3(C)C(c4ccoc4)OC(=O)C4OC43[C@]12C (stereo not given in full) | 3.98 µM (active) | 5.91% (inactive) | 22.7 | 27.2 | – | inactive | inactive | inactive | –
COC(=O)[C@]1(C)CCC[C@]2(C)c3ccc(C(C)C)cc3C(=O)CC12 (stereo not given in full) | 25.1 µM (active) | 1.78% (inactive) | 15.8 | 18.5 | – | inactive | inactive | inactive | –
CC1=CC(=O)C2C(C)(C)CCC[C@@]2(C)[C@@]1(O)CCc1ccoc1 (stereo not given in full) | 15.8 µM (active) | -1.73% (inactive) | 10.7 | 10.8 | – | inactive | inactive | inactive | –
COc1c2ccoc2nc2c(OC)c(OCC(O)C(C)(C)O)ccc12 (stereo not given) | – | 9.6% (inactive) | 16.9 | 29.2 | inactive | inactive | inactive | inactive | –
CC[C@@H]1OC(=O)[C@@H](C)[C@H](O[C@H]2C[C@@](C)(OC)[C@@H](O)[C@H](C)O2)C(C)[C@H](O[C@H]2O[C@@H](C)C[C@@H](N(C)C)[C@@H]2O)[C@@](C)(O)C[C@H](C)C(=O)[C@@H](C)[C@H](O)[C@@]1(C)O (stereo not given in full) | 15.8 µM (active) | 6.26% (inactive) | 3.51 | 7.04 | inactive | – | – | – | –
C=C1CCC(OC(C)=O)/C(C)=C/CC2[C@H]1CC2(C)C (stereo not given in full) | 31.6 µM (active) | 1.96% (inactive) | 2.53 | 5.33 | – | inactive | inactive | inactive | –
CC(=O)OC1CC2C(C)(C)C(=O)C=C[C@]2(C)C2CC[C@@]3(C)C(c4ccoc4)OC(=O)C4O[C@@]43[C@]12C (stereo not given in full) | 12.6 µM (active) | -1.71% (inactive) | 11.5 | 11.5 | – | inactive | inactive | inactive | –
COc1ccc(C2CC(=O)c3c(O)cc(OC4OC(COC5OC(C)C(O)C(O)C5O)C(O)C(O)C4O)cc3O2)cc1O (stereo not given) | inactive | -2.69% (inactive) | -19 | -20.2 | inactive | – | – | – | –
COc1ccc2c(c1)OC/C(=C\c1ccc(OC)c(O)c1)C2=O | 10 µM (active) | -9.54% (inactive) | 2.46 | -8.22 | – | inactive | inactive | inactive | –
COc1ccccc1-c1cc(=O)c2cccc(OC)c2o1 | 20 µM (active) | 6.98% (inactive) | 13.5 | 23.2 | – | inactive | inactive | inactive | –
O=C(O)CCCC[C@@H]1SC[C@H]2NC(=O)N[C@@H]12 | inactive | 6.17% (inactive) | 12.9 | 23.3 | inactive | – | – | – | –
CC(C)/C(O)=C1/C(=O)OC(c2ccoc2)[C@@]2(C)C(O)C(O)[C@@]34OC5(C)OC67CC(C)(C(O)[C@@]6(O)C(O)[C@@]3(O5)C12)C(CC(=O)O)[C@@]74C (stereo not given in full) | 12.6 µM (active) | 0.873% (inactive) | -1.97 | 0.302 | – | inactive | inactive | inactive | –
COc1ccc(CC(=O)c2ccc(O)cc2O)cc1 | 12.6 µM (active) | 4.14% (inactive) | -22.7 | -16.5 | – | inactive | inactive | inactive | –
C=C1C(C2(C)C=CC(=O)C(C)(C)C2CC(=O)OC)CC[C@@]2(C)C(c3ccoc3)OC(=O)C3OC132 (stereo not given in full) | 2.51 µM (active) | 4.06% (inactive) | 5.07 | 10.2 | – | inactive | inactive | inactive | –
COc1ccc2c(c1)OC1(O)COc3cc(OC)c(OC)cc3C1=C2 (stereo not given) | 7.94 µM (active) | 0.865% (inactive) | -18.4 | -15.5 | – | inactive | inactive | inactive | –
COc1cc(O)c(C(C)=O)c(OC)c1 | 25.1 µM (active) | 4.43% (inactive) | 20 | 28.9 | – | inactive | inactive | inactive | –

Compound | Potency [1] | activity change, negative = inhibition [2] | max response [2, 7] [%] | max response [2, 8] [%] | outcome [3] | Potency [4] | Potency [5] | Potency [6] | Potency [2]
C=C[C@](C)(O)CCC1C(=C)CC(O)C2C(C)(C)CCCC12C (stereo not given in full) | 1.58 µM (active) | 10.1% (inactive) | 7.01 | 14.1 | – | inactive | inactive | inactive | –
COC(=O)CC1C(C)(C)C(O)C2CC3=C4CC(O)OC(c5ccoc5)[C@]4(C)CCC3[C@@]1(C)C2=O (stereo not given in full) | 3.16 µM (active) | -6.39% (inactive) | 8.85 | 5.28 | – | inactive | inactive | inactive | –
C/C=C(\C)C(=O)OC1c2c(ccc3ccc(=O)oc23)OC(C)(C)C1OC(C)=O (stereo not given) | 25.1 µM (active) | -20.9% (inactive) | -0.795 | -21.2 | – | inactive | inactive | inactive | –
NC(Cc1c[nH]c2ccccc12)C(=O)NCC(=O)O (stereo not given) | inactive | 2.26% (inactive) | -12.4 | -10.5 | inactive | – | – | – | –
O=C(/C=C/c1ccc(O)cc1)c1ccccc1O | 1.58 µM (active) | -18.4% (inactive) | 5.42 | -11.8 | – | inactive | inactive | inactive | –
O=C(/C=C/c1ccc(O)c(O)c1)O[C@@H]1C[C@@](O)(C(=O)O)C[C@H](O)[C@@H]1O | inactive | -7.73% (inactive) | 3.01 | -5.95 | inactive | – | – | – | –
CC(C)C1=CC2=CC[C@@H]3[C@@](C)(C(=O)O)CCC[C@]3(C)C2CC1 (stereo not given in full) | inactive | 0.573% (inactive) | -0.0856 | -0.672 | inactive | – | – | – | –
O=c1c2ccccc2oc2cc(O)c(C3COCC(CO)C(O)C(O)C3O)c(O)c12 (stereo not given) | inactive | 16.5% (inactive) | 22.8 | 36.9 | inactive | – | – | – | –
CC1=CCc2c(cc3oc(C)cc(=O)c3c2O)OC1 | 25.1 µM (active) | 15.7% (inactive) | 14.5 | 19.5 | – | inactive | inactive | inactive | –
COc1ccc(C(C)C(=O)c2ccc(O)cc2O)cc1 (stereo not given) | 3.98 µM (active) | 0.578% (inactive) | -18.6 | -16.9 | – | inactive | inactive | inactive | –
CC(C)C(C)/C=C/C(C)C1CCC2C3=CC=C4CC(O)CCC4(C)C3CCC21C (stereo not given) | inactive | 4.22% (inactive) | 8.27 | 15.2 | – | – | inactive | inactive | –
COC(=O)CCC(C)C1CCC2C3CC[C@H]4CC(O)CC[C@@]4(C)C3CC(O)[C@]12C (stereo not given in full) | inactive | 1.15% (inactive) | -3.87 | -3.09 | – | – | inactive | inactive | –
O=c1[nH]c(=O)n(C2CC(O)C(CO)O2)cc1F (stereo not given) | inactive | 3.4% (inactive) | 3.49 | 8.27 | – | – | inactive | inactive | –
CSC(N)=NCCCC(N)C(=O)O (stereo not given) | inactive | 1.56% (inactive) | 5.01 | 8.49 | – | – | inactive | inactive | –
COC(=O)CC1C(C)(C)C(OC(C)=O)C2[C@H](OC(C)=O)[C@]34O[C@]2(O)[C@]1(C)C3CC[C@]1(C)C4=CC(=O)OC1c1ccoc1 (stereo not given in full) | 2 µM (active) | – | -16.6 | -68.9 | – | inactive | – | inactive | 15.8 µM (active)
C/C(=C\CO)CCC(C)CCCC(C)CCCC(C)C (stereo not given) | inactive | 6.09% (inactive) | 8.07 | 14.9 | – | – | inactive | inactive | –
Cc1c(S(=O)(=O)O)oc2c1C(=O)C(=O)c1c-2ccc2c1CCCC2(C)C | 10 µM (active) | 4.38% (inactive) | 7.96 | 15.5 | – | inactive | – | inactive | –
CC(=O)OC1CC[C@@]2(C)C(CC[C@@]3(C)C2CC=C2C4CC(C)(C)CC[C@]4(C(=O)O)CC[C@@]23C)C1(C)C (stereo not given in full) | inactive | 9.65% (inactive) | 12.5 | 29 | – | – | inactive | inactive | –
